Test results taken from PubChem BioAssay (EPA / NIEHS).
Calls of active or inactive are those of the source. How the source made its calls: active means hit-call score of the fitted dose curve at least 0.9, where 1 is the maximum; inactive means score below 0.9.

Experiments:
[1] = read-out: Transforming growth factor beta 1 (TGFb1), TGFB1 (gene 7040); assay: BSK_KF3CT_TGFb1: BioMAP Diversity Plus: KF3CT Assay for Transforming growth factor beta 1 (TGFb1) Biomarker Activity (AID 2283072); settings: primary human keratinocytes with fibroblasts; actives raise or lower the signal
Outline: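 Primary human skin cells (keratinocytes, foreskin fibroblasts) were co-cultured, exposed to test chemical and sampled at 24 h. TGF-b1 levels were measured by ELISA and fitted bidirectionally relative to DMSO.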

[2] = read-out: C-C motif chemokine 2 (Homo sapiens) (UniProt P13500); assay: BSK_KF3CT_MCP1: BioMAP Diversity Plus: KF3CT Assay for Monocyte Chemoattractant Protein 1 (MCP1/CCL2) Biomarker Activity (AID 2283073); settings: primary human keratinocytes with fibroblasts; actives raise or lower the signal
Outline: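 Biomarker MCP-1 is measured by ELISA in primary human keratinocytes co-cultured with foreskin fibroblasts, 24 h after chemical treatment; DMSO serves as the negative control and activity baseline.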

[3] = read-out: Matrix Metallopeptidase 9 (MMP9), MMP9 (gene 4318); assay: BSK_KF3CT_MMP9: BioMAP Diversity Plus: KF3CT Assay for Matrix Metallopeptidase 9 (MMP9) Biomarker Activity (AID 2283074); settings: primary human keratinocytes with fibroblasts; actives raise or lower the signal
Outline: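 Human keratinocyte/foreskin fibroblast co-culture; compound added; 24 h; MMP-9 by ELISA; bidirectional fit vs DMSO baseline.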

[4] = read-out: urokinase plasminogen activator (uPA), PLAU (gene 5328); assay: BSK_KF3CT_uPA: BioMAP Diversity Plus: KF3CT Assay for urokinase plasminogen activator (uPA) Biomarker Activity (AID 2283075); settings: primary human keratinocytes with fibroblasts; actives raise or lower the signal
Outline: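 ELISA readout of uPA, analyzed for signal gain or loss relative to DMSO, from a human primary keratinocyte–foreskin fibroblast co-culture measured 24 h after chemical treatment.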

[5] = read-out: CD40, CD40 (gene 958); assay: BSK_LPS_CD40: BioMAP Diversity Plus: LPS Assay for CD40 Biomarker Activity (AID 2283076); settings: primary human HUVEC with PBMC; actives raise or lower the signal
Outline: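 Using a multiplexed primary human co-culture (umbilical vein endothelium plus PBMC), CD40 was read by ELISA 24 h after dosing, with cytotoxicity tracked by sulforhodamine B staining of parallel cultures and activity fitted bidirectionally versus DMSO.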

[6] = read-out: E-selectin (Homo sapiens) (UniProt P16581); assay: BSK_LPS_Eselectin: BioMAP Diversity Plus: LPS Assay for Eselectin Biomarker Activity (AID 2283077); settings: primary human HUVEC with PBMC; actives raise or lower the signal
Outline: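 Dose chemical onto LPS-driven HUVEC/PBMC co-culture; after 24 h, run ELISA for E-selectin; fit up- and down-going responses relative to DMSO control.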

[7] = read-out: Interleukin-8 (IL8), CXCL8 (gene 3576); assay: BSK_LPS_IL8: BioMAP Diversity Plus: LPS Assay for Interleukin-8 (IL8) Biomarker Activity (AID 2283078); settings: primary human HUVEC with PBMC; actives raise or lower the signal
Outline: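 In this LPS system, chemical-treated human umbilical vein endothelium/PBMC co-cultures were harvested at 24 h for IL-8 ELISA.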

[8] = BSK_LPS_SRB: Viability Assessment in the BioMAP Diversity Plus: LPS Assay (AID 2283079); settings: primary human HUVEC with PBMC;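 further: total protein by sulforhodamine B absorbance as a cytotoxicity measure; measured one day after compound addition; fitted in both directions against DMSO so loss or gain of signal counts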
Outline: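 Cytotoxicity endpoint in human endothelial–PBMC co-culture: 24 h exposure, then SRB (0.1%) staining, 560 nm read.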

[9] = read-out: Interleukin-1 alpha (IL1a), IL1A (gene 3552); assay: BSK_LPS_IL1a: BioMAP Diversity Plus: LPS Assay for Interleukin-1 alpha (IL1a) Biomarker Activity (AID 2283080); settings: primary human HUVEC with PBMC; actives raise or lower the signal
Outline: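 Primary human HUVEC and PBMC co-culture stimulated with LPS is dosed and harvested at 24 h. Both increases and decreases in ELISA-measured IL-1a are scored relative to DMSO.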

[10] = read-out: Monocyte Chemoattractant Protein-1 (MCP1), CCL2 (gene 6347); assay: BSK_LPS_MCP1: BioMAP Diversity Plus: LPS Assay for Monocyte Chemoattractant Protein-1 (MCP1) Biomarker Activity (AID 2283081); settings: primary human HUVEC with PBMC; actives raise or lower the signal
Outline: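 Values derive from bidirectional fitting against DMSO of ELISA-measured MCP-1 in a human primary endothelial and mononuclear cell co-culture, 24 h after chemical addition under LPS activation.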

[11] = BSK_LPS_PGE2: BioMAP Diversity Plus: LPS Assay for Prostaglandin E2 (PGE2) Biomarker Activity (AID 2283082); settings: primary human HUVEC with PBMC; actives raise or lower the signal
Outline: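 LPS-activated HUVEC/PBMC co-culture; cmpd dosed, 24 h; PGE2 by ELISA; bidirectional fit vs DMSO; SRB (0.1%, TCA-fixed, 560 nm) in parallel plates for overt cytotox.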

[12] = read-out: Macrophage colony-stimulating factor (MCSF), CSF1 (gene 1435); assay: BSK_LPS_MCSF: BioMAP Diversity Plus: LPS Assay for Macrophage colony-stimulating factor (MCSF) Biomarker Activity (AID 2283083); settings: primary human HUVEC with PBMC; actives raise or lower the signal
Outline: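 Bidirectional fit versus DMSO of ELISA-measured M-CSF in co-cultured human umbilical vein endothelial cells and PBMC, sampled 24 h after dosing.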

[13] = read-out: Tissue Factor, F3 (gene 2152); assay: BSK_LPS_TissueFactor: BioMAP Diversity Plus: LPS Assay for Tissue Factor Biomarker Activity (AID 2283084); settings: primary human HUVEC with PBMC; actives raise or lower the signal
Outline: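 Read-out: CD142 ELISA, 24 h. System: LPS-driven human endothelial/PBMC co-culture. Analysis: up- or down-signal fitted against DMSO.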

[14] = read-out: Tumor necrosis factor (Homo sapiens) (UniProt P01375); assay: BSK_LPS_TNFa: BioMAP Diversity Plus: LPS Assay for Tumour Necrosis Factor alpha (TNFa) Biomarker Activity (AID 2283085); settings: primary human HUVEC with PBMC; actives raise or lower the signal
Outline: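 Read-out is ELISA of TNFa in primary human endothelial cell–PBMC co-cultures at 24 h after compound. Activity in either direction was fitted against DMSO.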

[15] = read-out: Vascular cell adhesion molecule 1 (VCAM1), VCAM1 (gene 7412); assay: BSK_LPS_VCAM1: BioMAP Diversity Plus: LPS Assay for Vascular cell adhesion molecule 1 (VCAM1) Biomarker Activity (AID 2283086); settings: primary human HUVEC with PBMC; actives raise or lower the signal
Outline: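 HUVEC + PBMC co-culture, LPS system; compound 24 h; VCAM-1 by ELISA; bidirectional fit vs DMSO control; parallel SRB (0.1%, TCA-fixed, 560 nm) for cytotoxicity.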

[16] = read-out: CD38, CD38 (gene 952); assay: BSK_SAg_CD38: BioMAP Diversity Plus: SAg Assay for CD38 Biomarker Activity (AID 2283087); settings: primary human HUVEC with PBMC; actives raise or lower the signal
Outline: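 Human HUVEC plus PBMC co-culture stimulated with superantigen; CD38 measured by ELISA 24 h after chemical dosing. Fluorescence read-out, bidirectional fit against DMSO; cytotoxicity tracked in parallel by SRB and Alamar Blue.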

[17] = read-out: CD40, CD40 (gene 958); assay: BSK_SAg_CD40: BioMAP Diversity Plus: SAg Assay for CD40 Biomarker Activity (AID 2283088); settings: primary human HUVEC with PBMC; actives raise or lower the signal
Outline: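 Endpoint derived by fitting increases or decreases versus DMSO controls. CD40 is detected by fluorescence ELISA in a human vascular co-culture of endothelium and PBMC at 24 h.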

[18] = read-out: CD69, CD69 (gene 969); assay: BSK_SAg_CD69: BioMAP Diversity Plus: SAg Assay for CD69 Biomarker Activity (AID 2283089); settings: primary human HUVEC with PBMC; actives raise or lower the signal
Outline: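 ELISA, fluorescence read-out: CD69 on human umbilical vein endothelial cell + PBMC co-culture, 24 h post-dosing. Gain or loss of signal fitted bidirectionally against DMSO baseline.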

[19] = read-out: Monocyte Chemoattractant Protein-1 (MCP1), CCL2 (gene 6347); assay: BSK_SAg_MCP1: BioMAP Diversity Plus: SAg Assay for Monocyte Chemoattractant Protein-1 (MCP1) Biomarker Activity (AID 2283090); settings: primary human HUVEC with PBMC; actives raise or lower the signal
Outline: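 MCP-1 levels in the endothelial–PBMC SAg co-culture were quantified by ELISA at 24 h post-dosing; both increases and decreases versus DMSO scored. Cytotoxicity monitored by SRB total protein in parallel cultures.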

[20] = read-out: E-selectin (Homo sapiens) (UniProt P16581); assay: BSK_SAg_Eselectin: BioMAP Diversity Plus: SAg Assay for Eselectin Biomarker Activity (AID 2283091); settings: primary human HUVEC with PBMC; actives raise or lower the signal
Outline: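 Endpoint values derive from bidirectional fitting relative to DMSO, using ELISA-measured E-selectin in a human vascular co-culture (umbilical vein endothelium plus PBMC) sampled 24 h after dosing.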

Measured: outcome

Sequence of E-selectin (Homo sapiens) (P16581 whole entry, looked up): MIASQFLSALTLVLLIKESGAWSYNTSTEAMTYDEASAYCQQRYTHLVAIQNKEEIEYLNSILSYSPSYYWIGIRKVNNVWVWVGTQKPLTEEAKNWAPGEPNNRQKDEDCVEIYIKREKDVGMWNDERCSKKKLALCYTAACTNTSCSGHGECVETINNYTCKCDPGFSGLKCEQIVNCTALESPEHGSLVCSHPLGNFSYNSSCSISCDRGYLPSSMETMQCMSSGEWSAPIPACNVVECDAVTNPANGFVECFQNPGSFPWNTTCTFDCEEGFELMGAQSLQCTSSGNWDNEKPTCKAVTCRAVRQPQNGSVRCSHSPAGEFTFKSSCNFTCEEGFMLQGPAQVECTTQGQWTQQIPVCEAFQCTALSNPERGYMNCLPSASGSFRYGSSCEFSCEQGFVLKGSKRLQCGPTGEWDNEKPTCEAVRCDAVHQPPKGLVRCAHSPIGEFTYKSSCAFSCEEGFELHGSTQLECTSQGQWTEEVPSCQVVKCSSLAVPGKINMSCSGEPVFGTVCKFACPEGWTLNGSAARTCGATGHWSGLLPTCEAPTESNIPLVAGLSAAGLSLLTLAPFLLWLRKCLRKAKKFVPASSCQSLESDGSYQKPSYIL
Sequence of Tumor necrosis factor (Homo sapiens) (P01375 whole entry, looked up): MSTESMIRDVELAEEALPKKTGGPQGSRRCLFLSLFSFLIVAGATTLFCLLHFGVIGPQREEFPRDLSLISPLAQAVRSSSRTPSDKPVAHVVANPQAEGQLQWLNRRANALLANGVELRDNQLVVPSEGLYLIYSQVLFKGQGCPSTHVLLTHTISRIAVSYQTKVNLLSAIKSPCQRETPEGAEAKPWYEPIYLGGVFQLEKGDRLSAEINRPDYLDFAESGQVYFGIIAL

OC1CCCCC1
inactive: [1] | [2] | [3] | [4] | [5] | [6] | [7] | [8] | [9] | [10] | [11] | [12] | [13] | [14] | [15] | [16] | [17] | [18] | [19]

CC(C)CCCCCCOC(=O)CCCCC(=O)OCCCCCCC(C)C
inactive: [1] | [2] | [3] | [4] | [5] | [6] | [7] | [8] | [9] | [10] | [11] | [12] | [13] | [14] | [15] | [16] | [17] | [18] | [19] | [20]

OC1CCC(C2CCCCC2)CC1 (centres undefined)
inactive: [1] | [2] | [3] | [4] | [5] | [6] | [7] | [8] | [9] | [10] | [11] | [12] | [13] | [14] | [15] | [16] | [17] | [18] | [19] | [20]
